# From PubChem
# A selection: hits, their analogues and other compounds. The true share with any hit is near 6.9%.
# MCF10A rereplic – induces DNA re-replication in MCF 10a normal breast cells; MCF 10A DNA re-replication, Hoechst nuclear intensity, 48 h; Potency, µM (doses to about 46.1 µM), for the others: at the top dose activity, positive = re-replication, usual class: activators; 2.9% of 350,000 active; also: potency is read from the fitted curve at half-maximal effect; % of control where 0% means no effect; nearly all actives have a fitted effect of over 50% in size
# Vif-A3F inh – inhibitors of Vif-A3F interaction; HeLa A3F-eYFP + Vif (tagged APOBEC3F with the HIV-1 protein that degrades it), YFP fluorescence increase; Potency, µM (highest dose often 46.1 µM), for inactives: at the highest dose activity, negative = active; 0.2% of 390,000 active; AID 602313; also: potency is read from the fitted curve at half-maximal effect; % of control where 0% means no effect; nearly all actives have a fitted effect of over 65% in size
#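 HeLa cells stably expressing Vif plus C-terminally eYFP-tagged A3F were seeded, incubated overnight at 37 deg C, dosed with compound, incubated overnight again at 37 deg C. Yellow fluorescence (Ex 488/Em 500-530) reported blocked Vif-mediated A3F-eYFP degradation.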
# IL1B secr inh – blocks inflammasome-driven IL-1 beta release; THP-1 LPS/ATP IL-1B secretion, AlphaLISA, 16 h; stronger effect = lower value; activity change, % at 57.5 µM; 4.7% of 360,000 active; in the data active = activity change below about -50%; inconclusive = mostly about -30% to -49%; also: % is scaled to controls: 0 for no effect and ±100 for the full control effect
#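 THP-1 cells pretreated 1 hr with compounds (up to 57.5 uM final), then stimulated with LPS (250 ng/mL final) plus ATP (1.25 mM final); secreted IL-1B measured by AlphaLISA after 16 hr, decreased signal indicating inhibition.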
# Vif-APOBEC3G blk – inhibitors of Vif-APOBEC3G interaction | Q9HC16 | HeLa A3G-eYFP + Vif (tagged APOBEC3G with the HIV-1 protein that degrades it), YFP fluorescence, overnight | Potency, µM (titrated, usually from 46.1 µM), without a hit: at the top dose activity, negative = active, most hits filed as inhibitors | 0.076% of 410,000 active; also: potency is read from the fitted curve at half-maximal effect; % is scaled to controls: 0 for no effect and ±100 for the full control effect; nearly all actives have a fitted effect of over 60% in size
# Target sequence (Q9HC16 whole entry, looked up): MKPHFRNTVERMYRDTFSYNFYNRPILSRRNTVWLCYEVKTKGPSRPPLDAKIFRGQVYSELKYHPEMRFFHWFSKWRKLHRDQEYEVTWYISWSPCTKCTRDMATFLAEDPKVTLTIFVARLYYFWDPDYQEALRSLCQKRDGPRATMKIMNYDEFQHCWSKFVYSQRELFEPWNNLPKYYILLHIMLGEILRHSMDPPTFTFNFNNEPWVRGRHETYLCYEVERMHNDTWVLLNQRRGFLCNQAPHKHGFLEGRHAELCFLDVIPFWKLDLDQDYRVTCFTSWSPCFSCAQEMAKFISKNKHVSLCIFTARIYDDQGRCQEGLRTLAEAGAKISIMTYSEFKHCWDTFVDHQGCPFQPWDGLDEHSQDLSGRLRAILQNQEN
#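 Read-out is eYFP fluorescence (Ex 488/Em 500-530) from Vif-expressing HeLa A3G-eYFP cells; more signal means A3G escaped Vif-mediated degradation. Cells plated overnight, compound pinned in, incubated overnight at 37 deg C.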
# SW480 rerep – induces DNA re-replication in SW480 colon adenocarcinoma cells; SW480 DNA re-replication, Hoechst DNA content imaging, 48 h; Potency, µM (doses to about 46.1 µM), for inactives: at the top dose re-replication activation, hits mostly activators; 1.8% of 340,000 active; AID 624297; also: potency is read from the fitted curve at half-maximal effect; % of control where 0% means no effect; nearly all actives have a fitted effect of over 55% in size
#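 DNA re-replication was detected as more nuclei of elevated Hoechst intensity after 48 hr exposure to compound (23 nL pinned per well of 250 cells).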
# Giardia kill – kills Giardia lamblia | Giardia lamblia trophozoite viability | activity change, % at 7.66 µM, hits read low | 0.15% of 340,000 active | AID 540267; in the data active = activity change below about -80%; inconclusive = between about -30% and that limit;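 also: parasites exposed to compound for two days anaerobically before the ATP read; % is scaled to controls: 0 for no effect and ±100 for the full control effect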
#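 Trophozoite viability was measured as ATP-dependent luminescence, read 15-30 min after reagent addition. Before that, parasites at 100 cells/well were exposed to compounds for 48 h, anaerobically, at 37 deg C.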
# Numbers without * were called inactive; ? = inconclusive; nt = no result shown; [ ] = another dose, or the depositor's remark. Unless noted, calls follow the shape of the dose curve; as a rule, active = well fitted curve in the direction sought with a large enough effect; inconclusive = small, poorly fitted or top-dose-only effect, or another doubt; inactive = no such curve, though single readings can be large; an effect the other way counts as inactive or inconclusive.
SMILES,MCF10A rereplic,Vif-A3F inh,IL1B secr inh,Vif-APOBEC3G blk,SW480 rerep,Giardia kill
CCOc1ccc(-c2[nH]ncc2-c2ccccc2)c(O)c1,-2%,-15%,0,-1%,-1%,4
O=C(/C=C/c1cccc(F)c1)N1CCN(c2ccccn2)CC1,-12%,-10%,32,-1%,12%,6
COc1ccc(/C=C/CN2CCC(CO)(Cc3ccccc3Cl)CC2)cc1,?,-28%,-79*,1%,?,12
COc1cc(C(=O)NNC(=O)c2ccc(F)cc2)ccc1OCC(=O)N1CCOCC1,-2%,-11%,30,0%,-5%,4
NC(CSSCC(N)C(=O)O)C(=O)O (configuration not stated),-1%,nt,nt,nt,-3%,nt
CCOC(=O)CSc1cccc2cccnc12,20%,-1%,-3,?,6.5µM*,-3
COCCNC(=O)c1cc(-c2ccccc2)n(Cc2cc(C)no2)n1,-1%,1%,-13,-4%,2%,24
O=C(Nc1cccc(S(=O)(=O)Nc2ccccc2F)c1)c1ccc2ccccc2n1,11%,-4%,-51*,-8%,-1%,-26
Nc1cccc(-c2cn3cc(C(F)(F)F)cc(Cl)c3n2)c1,19%,-26%,-1,-6%,0%,-17
c1ccc(-c2nnc3sc(-c4ccncc4)nn23)cc1,20%,-6%,-51*,-1%,1%,-6
COc1cc(CNC(=O)c2ccc3c(c2)N(C)C(=O)C2CCCCN32)cc(OC)c1OC (configuration not stated),nt,-10%,nt,0%,nt,nt
Cc1cc(C)n(-c2nc(NCC3CCCO3)c3c4c(sc3n2)COC(C)(C)C4)n1 (configuration not stated),?,-15%,-51*,-8%,17%,6
Cc1ccc(C)c(N(C)C(=O)c2cn(C)c(=O)c3ccccc23)c1,nt,-6%,nt,0%,nt,nt
N/C(=N\S(=O)(=O)c1cc(C(F)(F)F)cc(C(F)(F)F)c1)c1ccc(Cl)cc1,13µM*,4%,-1,-8%,10µM*,26
CCN1C(=O)C(CC(=O)Nc2ccc(OC)cc2)N(CCc2ccc(OC)cc2)C1=S (configuration not stated),?,8%,-86*,-7%,4%,-8
COC(=O)[C@@]12C[C@@H](CC(=O)NCc3cccc(C(F)(F)F)c3)C(=O)N(Cc3cccc4ccccc34)C1=CCC(C)(C)C2,nt,nt,0,nt,nt,nt
COc1ccc(C(=O)Nc2ccc(N3CCN(C)CC3)cc2)cc1OC,2%,14%,-81*,0%,-8%,0
CCCCCCCc1c(O)nc(SCCN(C)C)[nH]c1=O,-7%,2%,-51*,-1%,-7%,9
Cc1nc([N+](=O)[O-])cn1-c1nc2ccccn2c1[N+](=O)[O-],0%,-6%,6,0%,2%,-88*
CC(C)Cc1nn2c(=O)cc(COC(=O)c3ccccc3NC(=O)c3ccccc3)nc2s1,nt,-22%,nt,5%,nt,nt
O=C(Nc1ccccc1F)c1ccc(Cn2nc(N3CCN(c4ccccc4)CC3)ccc2=O)o1,nt,-18%,nt,2%,nt,nt
c1ccc(-n2nnnc2Oc2ccc(-n3ccnc3)cc2)cc1,-5%,-3%,-64*,3%,-7%,-2
CCc1ccc(NC(=O)CSc2ccc3nnc(CCNS(=O)(=O)c4ccc(OC)cc4)n3n2)cc1,nt,-1%,nt,0%,nt,nt
O=C(C[n+]1cccc2cccc(O)c21)c1ccc(Br)cc1,nt,nt,nt,1%,nt,nt
C/C(=N\Nc1cc(-c2ccccc2)nc(-c2ccccc2)n1)c1ccc(O)c(C)c1,7.3µM*,3%,-27,-8%,?,-15
SMILES,MCF10A rereplic,Vif-A3F inh,IL1B secr inh,Vif-APOBEC3G blk,SW480 rerep,Giardia kill
FC(F)(F)c1ccc(/C=N/N2CCN(Cc3ccccc3)CC2)cc1,-3%,1%,-60*,-1%,1%,-1
CC1CCN(C(=O)c2[nH]cnc2C(=O)N[C@@H](C)C(=O)OCc2ccccc2)CC1,12%,-4%,-70*,1%,?,31
COc1ccc2cc(C(=O)C3CCCN(Cc4ccccn4)C3)ccc2c1 (configuration not stated),?,28µM*,-27,-7%,1%[1.84 µM],13
CCCc1[nH]nc2c1C(c1cn[nH]c1-c1ccc(F)cc1)C(C#N)=C(N)O2 (configuration not stated),?,-12%,-90*,-18%,8%,21
N#Cc1c(N)nc(SCC(=O)OCc2ccccc2)c(C#N)c1-c1ccco1,?,2%,15,-3%,-4%,4
CC1CC(C)CN(C(=O)CNC(=O)c2sc3ccccc3c2Cl)C1 (configuration not stated),?,-1%,-57*,3%,?,41
NC(=Nc1ccccc1)N(c1ccccc1)c1ccccc1,12µM*,-5%,6,5%,?,0
CCOC(=O)Cn1c(=O)oc2cc(S(=O)(=O)N3CCN(c4ccc(Cl)cc4)CC3)ccc21,nt,-12%,nt,2%,nt,nt
CCOC(=O)N(C)c1c(CC)nc2c(OCc3ccc(C(F)(F)F)cc3)cccn12,nt,nt,-9,-1%,nt,nt
CCc1cc(-c2n[nH]c(C)c2-c2ccccc2Cl)c(O)cc1OC,?,-10%,19,-11%,10%,12
CCOC(=O)c1cccc(Nc2cc(C)nc(C)n2)c1,nt,-2%,nt,0%,nt,nt
Cc1cccc2c(C(=O)N3CCN(c4ccccc4)CC3)cc(-c3ccncc3)nc12,7.3µM*,0%,6,?,6.5µM*,-5
COC(=O)c1nc2n(n1)C(c1cc(OC)ccc1OC)C(C(=O)Nc1ccc(C)cc1C)=C(C)N2 (configuration not stated),nt,-8%,nt,3%,nt,nt
CCOc1ccc(-c2nn(-c3ccccc3)cc2/C=C2\SC(N)=NC2=O)cc1C,10µM*,2%,39,-4%,-2%,4
O=C(CCl)Nc1ccc(S(=O)(=O)NC2=NCCCCC2)cc1,21µM*,14%,-96*,?,?,-23
COc1ccc(-c2nn(-c3ccc(F)cc3F)c3c2cnc2ccc(F)cc23)cc1,nt,2%,nt,-2%,nt,nt
